According to PubChem BioAssay (Tox21):
Records with an inconclusive call do not appear. Activity calls are given as the source filed them. Unless noted, calls come from the whole dose curve; as a rule, active = well fitted curve in the direction sought with a large enough effect in the repeat runs; inconclusive = weak or mixed curves; inactive = no such curve, though single readings can be large; an effect the other way counts as inactive or inconclusive.

Assays:
[1] = qHTS assay to identify small molecule agonists of the estrogen receptor alpha (ER-alpha) signaling pathway in the presence of an antagonist - cell viability counter screen (AID 1259386); conditions: VM7Luc4E2 viability, CellTiter-Fluor fluorescence, 22 h; series mostly up to 92.4 µM;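 note: cells exposed to compounds for 22 h at 37 °C before the viability read; nearly all actives have a fitted effect of over 30% in size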
Summary of the method: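 Viability counter screen using VM7Luc4E2 (full-length ER-alpha, four ERE-luciferase). The cells were treated with compounds alongside ICI-182,780 10.0nM for 22hr, and live-cell protease fluorescence was quantified with CellTiter-Fluor.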

[2] = target: Progesterone receptor (Homo sapiens) (UniProt P06401); experiment: qHTS assay to identify small molecule agonists of the progesterone receptor (PR) signaling pathway (AID 1346784; calls by dose curve; note: nearly all actives have a fitted effect of over 30% in size); conditions: PR-UAS-bla HEK293T, beta-lactamase FRET ratio, 16 h; series mostly up to 92.4 µM
Progesterone receptor (Homo sapiens), sequence (P06401 whole entry, looked up): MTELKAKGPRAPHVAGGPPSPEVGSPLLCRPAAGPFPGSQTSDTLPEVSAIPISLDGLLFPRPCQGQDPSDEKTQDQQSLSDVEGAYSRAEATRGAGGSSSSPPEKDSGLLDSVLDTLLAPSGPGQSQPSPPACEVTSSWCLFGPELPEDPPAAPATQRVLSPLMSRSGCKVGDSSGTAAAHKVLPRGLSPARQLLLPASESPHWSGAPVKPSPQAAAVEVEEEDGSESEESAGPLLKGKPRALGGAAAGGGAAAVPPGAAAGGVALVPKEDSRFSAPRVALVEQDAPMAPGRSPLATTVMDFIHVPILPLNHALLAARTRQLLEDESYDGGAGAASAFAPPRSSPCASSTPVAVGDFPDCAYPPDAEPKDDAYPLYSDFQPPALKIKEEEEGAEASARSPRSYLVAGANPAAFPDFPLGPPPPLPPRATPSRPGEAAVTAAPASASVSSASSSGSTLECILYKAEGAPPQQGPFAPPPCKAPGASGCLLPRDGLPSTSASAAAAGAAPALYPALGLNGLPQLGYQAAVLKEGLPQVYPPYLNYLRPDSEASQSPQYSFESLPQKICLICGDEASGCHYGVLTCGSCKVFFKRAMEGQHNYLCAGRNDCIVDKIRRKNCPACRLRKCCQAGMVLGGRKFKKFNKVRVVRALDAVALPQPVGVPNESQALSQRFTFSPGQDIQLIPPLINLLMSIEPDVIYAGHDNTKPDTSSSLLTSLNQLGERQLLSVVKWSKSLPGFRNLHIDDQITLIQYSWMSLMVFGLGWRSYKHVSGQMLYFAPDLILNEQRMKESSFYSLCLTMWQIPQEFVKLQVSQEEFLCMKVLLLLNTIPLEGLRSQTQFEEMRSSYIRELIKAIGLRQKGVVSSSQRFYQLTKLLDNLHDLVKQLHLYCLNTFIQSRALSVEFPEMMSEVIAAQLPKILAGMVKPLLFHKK
Summary of the method: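 Beta-lactamase reporter read-out: after 16 hr compound treatment at 37C and a further 2 hr at room temperature with LiveBLAzer B/G FRET substrate, fluorescence was measured in PR-UAS-bla HEK 293T cells grown in 2% charcoal-stripped serum.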

[3] = target: Progesterone receptor (Homo sapiens) (UniProt P06401); experiment: qHTS assay to identify small molecule antagonists of the progesterone receptor (PR) signaling pathway (AID 1346795; active = well fitted inhibition curve with a large enough effect in the signal ratio in the repeat runs, not every such curve was filed as active; the % refers to the signal ratio); conditions: PR-UAS-bla HEK293T, beta-lactamase FRET ratio, 16 h; series mostly up to 92.4 µM
Summary of the method: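 Read-out is fluorescence from the LiveBLAzer B/G FRET substrate, cleaved by a UAS-controlled beta-lactamase in PR-UAS-bla HEK293T cells after 16 hr exposure to compound plus 1 nM promegestone (final), followed by 2 hr at room temperature.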

[4] = qHTS assay to identify small molecule antagonists of the progesterone receptor (PR) signaling pathway - cell viability counter screen (AID 1346798); conditions: PR-UAS-bla HEK293T viability, CellTiter-Glo luminescence, 16 h; series mostly up to 92.4 µM; note: nearly all actives have a fitted effect of over 50% in size; note: potency is the fitted concentration of half-maximal effect;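 for activity change, negative = cytotoxicity: HEK293T PR-UAS-bla cells stimulated with the agonist R5020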
Summary of the method: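 HEK293T PR-UAS-bla, 2% charcoal-stripped FBS; 4 hr pre-plate; cpd + R5020, 16 h 37C; LiveBLAzer read first; then CellTiter-Glo 30 min RT, luminescence.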

[5] = qHTS assay to identify small molecule agonists of the progesterone receptor (PR) signaling pathway - cell viability counter screen (AID 1346799; calls by dose curve; note: nearly all actives have a fitted effect of over 45% in size; note: potency is the fitted concentration of half-maximal effect); conditions: PR-UAS-bla HEK293T viability, CellTiter-Glo luminescence, 16 h; series mostly up to 92.4 µM
Summary of the method: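 Luminescence from CellTiter-Glo, added after the beta-lactamase FRET read in the same wells, gave cytotoxicity in PR-UAS-bla HEK293T cells treated with compounds for 16 hr at 37C.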

[6] = qHTS assay to identify small molecule antagonists of the TGF-beta/Smad signaling pathway - cell viability counter screen (AID 1346824); conditions: SBE-bla HEK293T viability, CellTiter-Glo luminescence; series mostly up to 76.8 µM; note: nearly all actives have a fitted effect of over 50% in size
Summary of the method: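 SBE-bla HEK 293T cells, incubated overnight, then compound plus 0.25 ng/mL TGF-beta1 (stock added) for 5 hr at 37 C. Viability was read in the same wells by CellTiter-Glo luminescence after 30 min at room temperature.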

[7] = qHTS assay to identify small molecule agonists of the TGF-beta/Smad signaling pathway - cell viability counter screen (AID 1346829); conditions: SBE-bla HEK293T viability, CellTiter-Glo luminescence, 5 h; series mostly up to 76.8 µM; note: top concentration of the series differs between compounds; nearly all actives have a fitted effect of over 45% in size
Summary of the method: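 Compound-treated SBE-bla HEK 293T cells (5 hr, 37 C) were assessed for viability with CellTiter-Glo in parallel with the reporter read.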

[8] = qHTS assay to identify small molecule agonists of the TGF-beta/Smad signaling pathway (AID 1346859; active = well fitted activation curve with a large enough effect in the signal ratio in the repeat runs, not every such curve was filed as active; the % refers to the signal ratio); conditions: SBE-bla HEK293T, TGF-beta/Smad beta-lactamase reporter, 5 h; series mostly up to 76.8 µM
Summary of the method: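 SBE-bla HEK 293T, 4,000 cells/well, plated o/n; cpd in DMSO, 5 hr, 37 C/5% CO2; B/G FRET substrate 2 hr RT; ex 405, em 460/530 nm.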

[9] = target: Thyrotropin-releasing hormone receptor (Homo sapiens) (UniProt P34981); experiment: qHTS assay to identify small molecule antagonists of the thyrotropin-releasing hormone receptor (TRHR) signaling pathway (AID 1346877; active = well fitted inhibition curve with a large enough effect in the repeat runs, not every such curve was filed as active); conditions: TRHR-HEK293, TRH-induced calcium fluorescence, antagonist mode; series mostly up to 51.3 µM
Thyrotropin-releasing hormone receptor (Homo sapiens), sequence (P34981 whole entry, looked up): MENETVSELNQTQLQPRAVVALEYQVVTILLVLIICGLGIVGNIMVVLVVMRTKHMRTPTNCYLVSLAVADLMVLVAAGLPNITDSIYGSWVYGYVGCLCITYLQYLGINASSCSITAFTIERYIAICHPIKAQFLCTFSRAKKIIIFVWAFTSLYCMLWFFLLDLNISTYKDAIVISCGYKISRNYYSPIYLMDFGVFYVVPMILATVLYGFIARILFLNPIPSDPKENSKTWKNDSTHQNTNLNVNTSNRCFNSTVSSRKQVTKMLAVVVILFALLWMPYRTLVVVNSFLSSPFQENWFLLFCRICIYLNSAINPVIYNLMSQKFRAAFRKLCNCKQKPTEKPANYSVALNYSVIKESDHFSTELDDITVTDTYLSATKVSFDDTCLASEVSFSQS
Summary of the method: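 Following an 18 h incubation at 37 °C and a 2 h calcium dye load, TRHR-HEK293 cells were exposed to compound (5 min, room temperature) and challenged with TRH, 1 nM final.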

[10] = target: Thyrotropin-releasing hormone receptor (Homo sapiens) (UniProt P34981); experiment: qHTS assay to identify small molecule agonists of the thyrotropin-releasing hormone receptor (TRHR) signaling pathway (AID 1346891; calls by dose curve); conditions: TRHR-HEK293 calcium fluorescence, agonist mode; series mostly up to 57.6 µM
Summary of the method: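 Intracellular calcium rise, read as fluorescence every second for 3 min, served as the agonist signal in dye-loaded HEK293 cells expressing TRHR; each compound ran at 15 concentrations in triplicate.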
% is set by controls: 0 for no effect and ±100 for the full control effect.

CCN(C)C(=O)Oc1cccc([C@H](C)N(C)C)c1
inactive: Potency [1] | Potency [2] | Potency [3] | Potency [4] | Potency [5] | outcome [6] | outcome [7] | outcome [8] | outcome [9] | outcome [10]

N[C@@H](COP(=O)(O)O)C(=O)O
inactive: activity change, negative = cytotoxicity [1] 0.187% [at 19 µM] | activation [2] 0.26% [at 19 µM] | activity change, negative = inhibition [3] 6.07% [at 18.9 µM] | activity change, negative = cytotoxicity [4] -0.532% [at 18.9 µM] | activity change, negative = cytotoxicity [5] 13.8% [at 19 µM] | viability change, negative = cytotoxic [6] -0.3% [at 15.8 µM] | activity change, negative = cytotoxicity [7] 0.5% [at 15.8 µM] | activation [8] -0.654% [at 15.8 µM] | activity, negative = inhibition [9] -1.81% [at 10.5 µM] | activation [10] -0.175% [at 11.8 µM]

O=C(CS(=O)Cc1ccco1)NC/C=C\COc1cc(CN2CCCCC2)ccn1 (stereo unspecified)
inactive: Potency [1] | Potency [2] | Potency [3] | Potency [4] | Potency [5] | outcome [6] | outcome [7] | outcome [8] | outcome [9] | outcome [10]

Cc1cc(NC(=O)C2=C(O)c3ccccc3S(=O)(=O)N2C)no1
inactive: Potency [1] | Potency [2] | Potency [3] | Potency [4] | Potency [5] | outcome [6] | outcome [7] | outcome [8] | outcome [9] | outcome [10]

CN(C)C(=O)CNC(=O)Cc1ccccc1
inactive: Potency [1] | Potency [2] | Potency [3] | Potency [4] | Potency [5] | outcome [6] | outcome [7] | outcome [8]

CC(C)c1ccc2cc(C(C)C)ccc2c1
inactive: Potency [1] | Potency [2] | Potency [3] | Potency [4] | Potency [5] | outcome [6] | outcome [7] | outcome [8] | outcome [9] | outcome [10]

COCCc1ccc(OCC2CO2)cc1 (stereo unspecified)
inactive: Potency [1] | Potency [2] | Potency [3] | Potency [4] | Potency [5] | outcome [6] | outcome [7] | outcome [8] | outcome [9] | outcome [10]

CCN1CCc2nc(N)oc2CC1
inactive: Potency [1] | Potency [2] | Potency [3] | Potency [4] | Potency [5] | outcome [6] | outcome [7] | outcome [8] | outcome [9] | outcome [10]

C=C(C)C(=O)OCc1ccccc1
inactive: Potency [1] | Potency [2] | Potency [3] | outcome [6] | outcome [7] | outcome [8]
active: Potency [4] 30.6 µM | Potency [5] 48.6 µM

CCCCCCCCC(=O)Cl
inactive: Potency [1] | Potency [2] | Potency [3] | Potency [4] | Potency [5] | outcome [6] | outcome [7] | outcome [8] | outcome [9] | outcome [10]

Cc1ccc(C=O)cc1C
inactive: Potency [1] | Potency [2] | Potency [3] | Potency [4] | Potency [5] | outcome [6] | outcome [7] | outcome [8] | outcome [9] | outcome [10]

Cc1ccccc1N=O
inactive: Potency [1] | Potency [2] | Potency [3] | Potency [4] | Potency [5] | outcome [6] | outcome [7] | outcome [8] | outcome [9] | outcome [10]

C[C@@H](Oc1ccc(CNC(=O)c2cccnc2Oc2ccc3c(c2)OCO3)c(F)c1)C(=O)O
inactive: Potency [1] | Potency [2] | Potency [3] | Potency [4] | Potency [5] | outcome [6] | outcome [7] | outcome [8] | outcome [9] | outcome [10]

CN(C)CCOCCO
inactive: Potency [1] | Potency [2] | Potency [3] | Potency [4] | Potency [5] | outcome [6] | outcome [7] | outcome [8] | outcome [9] | outcome [10]

Cc1c(I)c(=O)n(-c2ccccc2)n1C
inactive: Potency [1] | Potency [2] | Potency [3] | Potency [4] | Potency [5] | outcome [6] | outcome [8] | outcome [9] | outcome [10]

CCOCCOC(=O)/C=C/c1ccc(OC)cc1
inactive: Potency [1] | Potency [2] | Potency [3] | Potency [4] | outcome [8]

COc1ccc(Br)c(C)c1
inactive: Potency [1] | Potency [2] | Potency [3] | Potency [5] | outcome [6] | outcome [7] | outcome [8] | outcome [9] | outcome [10]

CCCCNc1ccc(C(=O)OCCN(C)C)cc1
inactive: Potency [1] | Potency [2] | Potency [3] | Potency [5] | outcome [6] | outcome [7] | outcome [8] | outcome [9] | outcome [10]

COC(=O)C1CC(=O)C(C(=O)OC)CC1=O (stereo unspecified)
inactive: activity change, negative = cytotoxicity [1] 1.85% [at 8.39 µM] | activation [2] 15.8% [at 8.39 µM] | activity change, negative = inhibition [3] 5.34% [at 8.39 µM] | activity change, negative = cytotoxicity [4] 15.1% [at 8.39 µM] | viability change, negative = cytotoxic [6] -4.8% [at 6.97 µM] | activity change, negative = cytotoxicity [7] -0.722% [at 6.97 µM] | activation [8] 5.28% [at 6.97 µM] | activity, negative = inhibition [9] 1.02% [at 4.65 µM] | activation [10] 0.0574% [at 5.23 µM]

Cc1ccc2c(c1)OCC(=O)CO2
inactive: Potency [1] | Potency [2] | Potency [3] | Potency [4] | Potency [5] | outcome [7] | outcome [8] | outcome [9] | outcome [10]

O=P(O)(O)OP(=O)(O)O
inactive: Potency [1] | Potency [2] | Potency [3] | Potency [4] | Potency [5] | outcome [6] | outcome [8] | outcome [9] | outcome [10]

CN=C(NC#N)Nc1ccc(C2=NNC(=O)CC2C)cc1 (stereo unspecified)
inactive: Potency [1] | Potency [2] | Potency [3] | Potency [4] | Potency [5] | outcome [6] | outcome [8]

Cc1ccsc1/C=C/C1=NCCCN1C
inactive: Potency [1] | Potency [2] | Potency [3] | Potency [4] | Potency [5] | outcome [6] | outcome [7] | outcome [8] | outcome [9] | outcome [10]

Nc1ccc(S(=O)(=O)Nc2ccc(Cl)nn2)cc1
inactive: Potency [1] | Potency [2] | Potency [3] | Potency [4] | Potency [5] | outcome [7] | outcome [8] | outcome [9] | outcome [10]
